# Laboratory results published in PubChem BioAssay (NCATS).
# “And” between values parts separate entries of the source, which are not always exact repeats. Equal values may be shown once. Unmarked numbers belong to inactive results. Inconclusive results are not listed. The source made the active and inactive calls. Unless noted, calls come from the whole dose curve; as a rule, active = well fitted curve in either direction with a large enough effect (not every such curve was filed as active); inconclusive = small, poorly fitted or top-dose-only effect, or another doubt; inactive = flat fitted curve, though single readings scatter.
# Assays:
# [1] = target: Lysosomal acid glucosylceramidase (Homo sapiens) (UniProt P04062); assay: Glucocerebrosidase-p2 (AID 348; in the data active = potency below about 10 µM; note: potency is the fitted concentration of half-maximal effect); details: purified GBA, blue fluorogenic substrate, 40 min
# How it was run: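 Normal human glucocerebrosidase (0.2 nM) with blue fluorogenic substrate (80 uM final) in citrate/phosphate pH 5.9 with 10mM sodium taurocholate, 0.01% tween-20; 40 min RT, NaOH/glycine stop; fluorescence Ex 365/Em 440; AC50 from a titration from 0.6 nM upwards.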
# [2] = AP1 Signaling Pathway (AID 357); details: ME-180 AP-1-bla reporter, EGF-induced, beta-lactamase ratio, 5 h; note: % is set by controls: 0 for no effect and ±100 for the full control effect
# How it was run: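 Titration-series screen for positive or negative modulators of EC50 EGF-induced signaling in ME-180 cells carrying an AP-1-driven beta-lactamase reporter. After 5 hours at 37 degrees Celsius, CCF4 460nm/530nm emission ratio gave %Activity; AC50 values derived.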
# [3] = Stat Signaling Pathway (AID 446); details: ME-180 (cervical carcinoma) SIE beta-lactamase reporter, IL-6 stimulated, 5 h; series mostly up to 17.2 µM;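 note: ME-180 cervical cancer cells given 40 pM IL-6 alongside compound; SIE-controlled beta-lactamase reporter measured as 460/530 nm FRET emission ratio; % is set by controls: 0 for no effect and ±100 for the full control effect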
# How it was run: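 Emission at 460 and 530 nm (excitation 405 nm) reports SIE-controlled beta-lactamase in ME-180 cells. Cells received compound with 40 pM IL-6 for 5 hrs at 37 C; data scaled between 300 pM IL-6 and 125 nM JAK-inhibitor controls.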
# [4] = target: Glucocorticoid receptor (Homo sapiens) (UniProt P04150); assay: GR-GFP Redistribution (AID 450;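 active = compounds whose dose series gives a full or clear partial fitted curve of increased nuclear translocation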; note: potency is the fitted concentration of half-maximal effect); details: U2OS GR-GFP nuclear translocation, laser cytometry, 2 h
# [5] = target: Glucocorticoid receptor (Homo sapiens) (UniProt P04150); assay: GR-EFC Redistribution (AID 451; calls by dose curve; note: potency is the fitted concentration of half-maximal effect); details: CHO-K1 GR-EFC translocation, beta-gal luminescence, 2 h
# How it was run: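 CHO-K1 cells expressing nuclear EA and GR-ED fragments of b-gal; compounds titrated up to 46 uM final, 2 h at 37 C. GR nuclear translocation read as complemented b-gal luminescence after 1 h RT detection.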
# [6] = target: Mitogen-activated protein kinase 10 (Mus musculus) (UniProt Q61831); assay: JNK3 AlphaScreen Assay (AID 530); details: JNK3 lysate, c-Jun phosphorylation; series mostly up to 57.1 µM;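 note: kinase came from lysate of stimulated human HepG2 cells; signal reports phosphorylation of biotinylated GST-cJun 1-79 at Ser73 with 10 µM ATP; % is set by controls: 0 for no effect and ±100 for the full control effect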
# How it was run: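 HepG2 lysate (IL-1b/TNFa pre-activated) + biotin-GST-cJun 1-79 + anti-pSer73 cJun; cpd titration, 15 min RT; ATP 10 uM start; Tris pH 7.6, MgCl2, DTT, vanadate; beads in EDTA buffer; AlphaScreen.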
# [7] = target: Cytochrome P450 1A2 (Homo sapiens) (UniProt P05177); assay: p450-cyp1a2 (AID 410; calls by dose curve; note: potency is the fitted concentration of half-maximal effect;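 for activity change, negative = inhibition: -100% = full effect of reference inhibitor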); details: recombinant CYP1A2, luciferin-ME demethylation, luminescence; series mostly up to 57 µM
# How it was run: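 20nM CYP1A2, 100uM Luciferin-ME (=Km), 100mM KPO4; cpd 10 min RT; +NADPH regen, 60 min RT; stop/detect 20 min; luminescence. Normalized to furafylline 57 uM = full inhibition.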
# [8] = NFAT Signaling Pathway (AID 444); details: Jurkat NFAT-bla M1, carbachol, beta-lactamase ratio, 5 h;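 note: carbachol stimulus at about its EC50 of 1 µM final; % is set by controls: 0 for no effect and ±100 for the full control effect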
# How it was run: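 Jurkat cells with NFAT-driven β-lactamase reporter and co-expressed M1 receptor, stimulated with carbachol (final 1 uM, ~EC50), compound titration, 5 h at 37 °C. CCF4 loaded 1 h at RT; 460/530 nm ratio gave %activity and AC50.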
# Chain of Cytochrome P450 1A2 (Homo sapiens) (P05177 whole entry, looked up): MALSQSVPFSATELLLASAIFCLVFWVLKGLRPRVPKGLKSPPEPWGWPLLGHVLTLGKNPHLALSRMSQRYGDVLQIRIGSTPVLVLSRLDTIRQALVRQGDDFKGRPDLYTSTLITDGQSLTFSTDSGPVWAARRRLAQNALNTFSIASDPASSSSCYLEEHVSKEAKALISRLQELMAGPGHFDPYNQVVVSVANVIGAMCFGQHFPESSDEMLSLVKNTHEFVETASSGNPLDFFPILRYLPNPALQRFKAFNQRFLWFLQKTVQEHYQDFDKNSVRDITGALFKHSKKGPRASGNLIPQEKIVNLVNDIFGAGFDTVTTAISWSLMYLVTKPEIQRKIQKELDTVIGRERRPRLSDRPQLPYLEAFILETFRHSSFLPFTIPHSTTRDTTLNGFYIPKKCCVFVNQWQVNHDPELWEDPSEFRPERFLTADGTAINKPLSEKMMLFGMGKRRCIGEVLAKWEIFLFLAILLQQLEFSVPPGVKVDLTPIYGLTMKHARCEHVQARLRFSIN
# Chain of Glucocorticoid receptor (Homo sapiens) (P04150 whole entry, looked up, the tested form may be a part): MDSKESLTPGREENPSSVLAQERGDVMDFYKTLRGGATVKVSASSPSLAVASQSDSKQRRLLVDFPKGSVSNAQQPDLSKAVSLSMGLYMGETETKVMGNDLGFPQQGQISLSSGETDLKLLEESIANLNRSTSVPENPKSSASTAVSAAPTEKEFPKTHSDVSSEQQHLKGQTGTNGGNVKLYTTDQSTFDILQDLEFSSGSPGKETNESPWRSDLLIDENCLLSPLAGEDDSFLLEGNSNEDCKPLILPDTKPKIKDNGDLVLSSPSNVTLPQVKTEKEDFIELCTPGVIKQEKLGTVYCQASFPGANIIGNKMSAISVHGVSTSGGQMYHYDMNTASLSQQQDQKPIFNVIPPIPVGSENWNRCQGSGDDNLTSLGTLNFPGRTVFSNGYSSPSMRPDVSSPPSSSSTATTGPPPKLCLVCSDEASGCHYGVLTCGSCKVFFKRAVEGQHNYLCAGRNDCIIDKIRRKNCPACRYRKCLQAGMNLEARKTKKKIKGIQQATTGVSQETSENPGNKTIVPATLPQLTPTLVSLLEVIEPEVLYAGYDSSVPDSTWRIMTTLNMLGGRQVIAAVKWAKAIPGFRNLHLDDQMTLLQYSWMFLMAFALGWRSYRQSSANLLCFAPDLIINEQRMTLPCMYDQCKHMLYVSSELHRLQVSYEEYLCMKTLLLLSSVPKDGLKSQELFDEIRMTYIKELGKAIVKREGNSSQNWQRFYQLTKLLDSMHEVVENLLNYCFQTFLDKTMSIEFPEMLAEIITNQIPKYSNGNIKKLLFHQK
# Chain of Lysosomal acid glucosylceramidase (Homo sapiens) (P04062 whole entry, looked up): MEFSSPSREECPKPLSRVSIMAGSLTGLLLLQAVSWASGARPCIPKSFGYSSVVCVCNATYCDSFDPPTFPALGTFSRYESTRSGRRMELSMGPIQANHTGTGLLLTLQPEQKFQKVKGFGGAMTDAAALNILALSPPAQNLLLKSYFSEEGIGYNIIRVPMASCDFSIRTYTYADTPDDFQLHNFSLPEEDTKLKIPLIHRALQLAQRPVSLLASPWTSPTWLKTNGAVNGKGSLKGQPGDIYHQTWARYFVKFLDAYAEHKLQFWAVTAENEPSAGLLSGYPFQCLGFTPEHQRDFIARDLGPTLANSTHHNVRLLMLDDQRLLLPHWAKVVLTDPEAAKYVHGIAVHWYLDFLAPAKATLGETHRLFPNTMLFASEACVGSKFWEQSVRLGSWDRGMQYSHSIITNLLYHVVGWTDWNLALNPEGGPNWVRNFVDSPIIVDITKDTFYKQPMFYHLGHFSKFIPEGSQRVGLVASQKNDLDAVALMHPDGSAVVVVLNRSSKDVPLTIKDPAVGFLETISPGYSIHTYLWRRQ
Compound,Potency [1] [µM],"activity change, negative = inhibition ([2]; at 17.2 µM (top of the series))","activity change, negative = inhibition ([2]; at 38 µM (top of the series))",outcome [3],Potency [4],Potency [5],outcome [6],Potency [7],"activity change, negative = inhibition ([8]; at 17.2 µM (top of the series))","activity change, negative = inhibition ([8]; at 38 µM (top of the series))"
CN1CCN(CCCN2c3ccccc3Sc3ccc(C(F)(F)F)cc32)CC1,> 11.4,7.77% and 23.2%,29.9%,inactive,> 46 µM and > 20.6 µM,> 46 µM and > 20.6 µM and > 9.22 µM,inactive,–,–,–
O=c1n(CCCN2CCN(c3cccc(Cl)c3)CC2)nc2ccccn12,–,-7.19% and -2.29%,-2.63%,inactive,–,–,inactive,inactive,-9.78%,-3.74%
CCCCNc1cc(C(=O)O)cc(S(N)(=O)=O)c1Oc1ccccc1,–,2.74% and -1.68%,-1.83%,inactive,–,–,inactive,–,1.71% and -0.748%,7.04%
O=C1CCc2cc(OCCCCc3nnnn3C3CCCCC3)ccc2N1,–,-11%,-14.1%,inactive,> 46 µM and > 20.6 µM,> 46 µM,inactive,inactive,-6.28%,-9.05%
Cc1oncc1C(=O)Nc1ccc(C(F)(F)F)cc1,–,-20.4% and 3.89%,-1.93%,inactive,> 46 µM and > 20.6 µM,> 46 µM and > 20.6 µM,inactive,631 nM (active) and 63.1 nM (active),0.0794% and 7.99%,-5.42%
CNC[C@H](O)c1cccc(O)c1,–,-10.2%,-17.9%,inactive,–,–,inactive,–,-25.3%,-0.528%
Nc1nc2c(ncn2COCCO)c(=O)[nH]1,–,10.5% and -13.7%,1.53%,inactive,> 46 µM and > 20.6 µM,> 46 µM and > 20.6 µM,inactive,inactive,-0.796% and 22.4%,9.44%
Cc1ccc(N(CC2=NCCN2)c2cccc(O)c2)cc1,–,6.96% and 4.13% and 12.9%,18%,inactive,> 46 µM and > 20.6 µM,> 46 µM and > 20.6 µM,inactive,inactive,-19.1% and -11.9% and 3.66%,-12.9%
N=c1nc(N2CCCCC2)cc(N)n1O,–,-4.3% and 1.82%,2.17%,inactive,> 46 µM and > 20.6 µM,> 46 µM and > 20.6 µM,inactive,inactive,-4.8%,7.52%
N[C@@H]1CONC1=O,–,4.13% and -17.2%,6.67% and -0.268% and -2.74%,inactive,> 46 µM and > 20.6 µM,> 46 µM and > 20.6 µM,inactive,inactive,-1.83%,-6.1% and -4.54% and -4.29%
Nc1nc2ccc(OC(F)(F)F)cc2s1,–,7.09% and 1.61%,-15%,inactive,> 46 µM and > 20.6 µM,> 46 µM and > 20.6 µM,inactive,–,0.982% and -0.48%,13.4%
